Source: PubChem BioAssay (NCI)
Compounds without any hit were thinned out: in the full panel of roughly 83,000, 20% have a hit.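 Cell lines were cultured in 96-well plates, exposed to a single compound concentration, and assessed for percent growth 48 hours later.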 A number with no mark means an inactive call. Calls of active or inactive are those of the source. Rule for the calls: active = growth percent below 10; inactive = the rest.

What was measured:
Experiment in all cases: NCI-60 one-dose screen, 48 h (100 = growth as untreated, 0 = no growth, -100 = all killed)
Settings in all cases: 10 µM unless noted
[1] = tested on: SR leukemia
[2] = tested on: RPMI-8226 leukemia
[3] = tested on: OVCAR-8 ovarian
[4] = tested on: OVCAR-5 ovarian
[5] = tested on: OVCAR-4 ovarian
[6] = tested on: SK-OV-3 ovarian
[7] = tested on: IGROV1 ovarian
[8] = tested on: OVCAR-3 ovarian
[9] = tested on: HS 578T breast
[10] = tested on: NCI/ADR-RES ovarian

SMILES	growth [1]	growth [2]	growth [3]	growth [4]	growth [5]	growth [6]	growth [7]	growth [8]	growth [9]	growth [10]
C=C1C(=O)O[C@H]2[C@H]1CC/C(COC(=O)NCc1ccc(OC)c(OC)c1)=C\CC[C@@]1(C)O[C@@H]21	6.13% (active)	25.1%	47.9%	85.1%	42.3%	101%	61%	19.9%	86.2%	93.9%
O=[N+]([O-])c1ccc(Nc2nc(NCCN3CCOCC3)ncc2[N+](=O)[O-])cc1	107%	100%	99.5%	98.6%	85.4%	93.4%	81%	102%	87.8%	89.8%
CCOC(=O)n1cc(-c2nonc2-c2cn(C)c3ncccc23)c2ccccc21	60.5%	77.9%	92.6%	94.2%	71.3%	77.6%	54.2%	85.6%	77.7%	73.1%
CC1=C(O)C(=O)C(C(C#N)(C#N)C(C#N)C#N)C1 (stereo not given)	99.3%	106%	101%	109%	107%	99%	102%	94.8%	98.9%	97.7%
C=C1c2nc3ccccc3n2C=C(c2ccc(Cl)cc2)N1Cc1ccc(OC)cc1	-2.2% (active)	30.9%	91.1%	72.1%	71.6%	85.8%	55.2%	85.4%	104%	62.7%
Cc1nn(-c2cc(=O)[nH]c3ccccc23)c(N)c1C#N	105%	99.9%	99.2%	101%	105%	111%	77.7%	106%	98.6%	108%
O=C1c2cccc3cccc(c23)C(=O)N1CCCCCN1CCN(CCCCCOc2ccc(-c3nc4ccc(N5CCOCC5)cc4[nH]3)cc2)CC1	-44.1% (active)	-59% (active)	10.6%	158%	83.2%	135%	44.3%	105%	107%	25.9%
COc1ccccc1NS(=O)(=O)c1ccc2oc(SC(C)C)nc2c1	54.9%	52.2%	83.1%	82.1%	53%	114%	92.1%	85.7%	95.4%	43.8%
Cc1cc(C)nc(SC2=C(Nc3cccc(Cl)c3)C(=O)N(Cc3ccccc3)C2=O)n1	28.8% [30 µM]	23.3% [30 µM]	52.5% [30 µM]	107% [30 µM]	61.9% [30 µM]	113% [30 µM]	43.3% [30 µM]	68.6% [30 µM]	97.8% [30 µM]	55.5% [30 µM]
CN(C)CCN1C(=O)c2cccc3c(N)ccc(c23)C1=O	-19.2% (active)	4.13% (active)	18.1%	36.5%	41.6%	32.2%	27.6%	21.8%	56.8%	40%
Nc1ccc(S(=O)(=O)O)c2ccc(N=Nc3ccc(N=Nc4ccc(S(=O)(=O)O)cc4)c4ccccc34)c(O)c12	99.8%	104%	103%	108%	115%	96%	86.5%	108%	100%	112%
CC(=O)OC[C@H]1O[C@H](OC(C)=O)[C@H](NC(=O)/C=C/CCl)[C@@H](OC(C)=O)[C@@H]1OC(C)=O	44.5%	71.7%	81.6%	84.5%	68.2%	57.2%	93.9%	30.6%	92%	90.7%
COc1cc(-c2nc3cc(Cl)c(Cl)cc3[nH]2)ccc1OCC(=O)N=Nc1c(O)[nH]c2ccccc12	-27.7% (active)	-45.2% (active)	-59% (active)	-75% (active)	-92.7% (active)	-28.2% (active)	-86.8% (active)	-98.1% (active)	-47.9% (active)	85.3%
NC(=O)c1cc(Cl)ccc1NC(=O)/C=C/c1ccccc1	-34.1% (active)	12.8%	51.2%	54.6%	40.7%	3.73% (active)	88.6%	-30.3% (active)	7.85% (active)	10.8%
CCCCn1c(-c2ccc(C(=O)O/N=C(\N)c3ccc4ccccc4c3)cc2)nc(-c2ccccc2)c1-c1ccccc1	12.1%	67.3%	72.2%	79.1%	55.5%	99%	-61.9% (active)	71.7%	57.9%	30.9%
COc1cccc(/C=N/NC(=O)c2ccccc2Nc2ccnc(C(F)(F)F)c2)c1O	30.3%	-18.8% (active)	19.7%	20.7%	27.9%	8.06% (active)	4.92% (active)	43.2%	44.9%	6.84% (active)
C=C1c2nc3ccccc3n2C=C(c2ccc(OC)cc2)N1Cc1ccccc1	47.3%	39.4%	88.3%	101%	80.1%	107%	96.7%	85.4%	116%	77.4%
CCC([N+](=O)[O-])S(=O)(=O)c1ccc(C)cc1 (stereo not given)	113%	106%	95.3%	88.2%	93.6%	108%	103%	150%	129%	92.3%
COc1ccc(/C=C\c2cc(OC)c(OC)c(OC)c2)cc1OC(=O)c1cccc(Cn2cc(CCOC(=O)[C@H](N)Cc3cn(C)c4ccccc34)nn2)c1	-0.0904% (active)	25.9%	23%	41%	20.9%	34.7%	16.2%	1.65% (active)	26.9%	6.28% (active)
CC(=O)O[C@H]1C(=O)[C@@]2(C)[C@H]([C@H](OC(=O)c3ccccc3)[C@]3(O)C[C@H](OC(=O)[C@H](OC(=O)CCC(=O)OC4CCC(S/N=C(N)/N=C(\N)N(C)C)CC4)[C@@H](NC(=O)c4ccccc4)c4ccccc4)C(C)=C1C3(C)C)[C@]1(OC(C)=O)CO[C@@H]1C[C@@H]2O (stereo not given in full)	11.3%	14%	21.8%	39.5%	40.3%	28.4%	43.1%	10.2%	-9.33% (active)	44.5%
COc1cc2c(cc1-c1c(C)noc1C)ncc1nc(C3CCCC3)n([C@H](C)COC(F)F)c12	18.7%	14.7%	38.6%	78%	40.9%	7.48% (active)	42.1%	36.5%	11%	35.5%
COc1cc2c(cc1O)CC[C@@H]1[C@@H]2CC[C@]2(C)[C@@H](OCCCN(C)C)CC[C@@H]12	-36.2% (active)	-32.9% (active)	-34.2% (active)	2.83% (active)	-15% (active)	-59.1% (active)	-35.2% (active)	-55.5% (active)	-38.2% (active)	-23.4% (active)
CCOc1cc2ncc(C#N)c(Nc3ccc(OCc4cccc(F)c4)c(Cl)c3)c2cc1NC(=O)CCCCC1CCSS1 (stereo not given)	92.4%	78.6%	91%	111%	99.6%	83.7%	82.2%	102%	91.3%	101%
COc1cccc(NC(=O)c2sc3nc(C)c(C(C)=O)cc3c2N)c1	19%	52.2%	63.5%	112%	63.7%	25.2%	59.7%	17.8%	43.3%	34.1%
CNc1ccc(-c2cc(=O)oc3ccc(Cl)cc23)cc1	9.27% (active)	18.7%	16.6%	55.6%	62.6%	9.16% (active)	50.1%	9.85% (active)	16%	12.4%
COc1ccc(SC2c3ccc(C)cc3Oc3nc(N)c(C#N)c(N)c32)cc1 (stereo not given)	-28% (active)	-34.2% (active)	-89.1% (active)	5.64% (active)	-93.5% (active)	44.9%	-82.8% (active)	-93.7% (active)	3.13% (active)	1.24% (active)
